Results: PubChem BioAssay (NCATS)
Inconclusive results are not listed. Active and inactive are the calls of the source. Unless noted, the call rests on the fitted dose curve; in most records, active means well fitted curve in the direction sought with a large enough effect; inconclusive means small, poorly fitted or top-dose-only effect, or another doubt; inactive means no such curve, though single readings can be large; an effect the other way counts as inactive or inconclusive.

Legend:
[1] = target: Lysosomal acid glucosylceramidase (Homo sapiens) (UniProt P04062); assay: Glucocerebrosidase-p2 (AID 348; in the data active means potency below about 10 µM; further: potency means the concentration at half of the fitted maximal effect); settings: purified GBA, blue fluorogenic substrate, 40 min
Summary of the method: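 Compounds titrated from 0.6 nM upwards against 0.2 nM enzyme in pH 5.9 citric acid/KH2PO4, taurocholate, tween-20; blue fluorogenic substrate 80 uM, 40 min room temperature, stopped and read Ex 365/Em 440 for AC50.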

[2] = AP1 Signaling Pathway (AID 357; active means well fitted curve in either direction with a large enough effect, not every such curve was filed as active; further: on the % scale 0 is the no-effect control and ±100 the full control effect); settings: ME-180 AP-1-bla reporter, EGF-induced, beta-lactamase ratio, 5 h; at 7.69 µM (top of the series) unless noted
Summary of the method: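 AP-1-bla ME-180 cells with beta-lactamase reporter under AP-1 response element, stimulated with EC50 EGF; compounds titrated, 5 hours at 37 degrees Celsius. CCF4 read at 460/530 nm ratio; positive and negative modulators judged by AC50.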

[3] = NFAT Signaling Pathway (AID 444; active means well fitted curve in either direction with a large enough effect, not every such curve was filed as active;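 further: carbachol stimulus at about its EC50 of 1 µM final; on the % scale 0 is the no-effect control and ±100 the full control effect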); settings: Jurkat NFAT-bla M1, carbachol, beta-lactamase ratio, 5 h; at 7.69 µM (top of the series) unless noted
Summary of the method: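 Read-out: CCF4 FRET ratio (460 nm/530 nm) after 1 h RT dye loading, used for %activity and AC50 from titration series. Cells: Jurkat NFAT-β-lactamase/M1 line, treated with compound plus 1 uM carbachol for 5 h, 37 °C.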

[4] = Stat Signaling Pathway (AID 446; active means well fitted curve in either direction with a large enough effect, not every such curve was filed as active;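 further: ME-180 cervical cancer cells given 40 pM IL-6 alongside compound; SIE-controlled beta-lactamase reporter measured as 460/530 nm FRET emission ratio; on the % scale 0 is the no-effect control and ±100 the full control effect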); settings: ME-180 SIE beta-lactamase reporter, IL-6 stimulated, 5 h; at 7.69 µM (top of the series) unless noted
Summary of the method: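 ME-180 cells carrying a SIE-driven beta-lactamase reporter are stimulated with 40 pM IL-6 for 5 h at 37C in the presence of compound. The 460/530 nm FRET substrate ratio is read after 2.5 h at RT. Data are normalised to 300 pM IL-6 and to 125 nM JAK inhibitor controls.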

[5] = target: Glucocorticoid receptor (Homo sapiens) (UniProt P04150); assay: GR-GFP Redistribution (AID 450;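 active means compounds whose dose series gives a full or clear partial fitted curve of increased nuclear translocation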; further: potency means the concentration at half of the fitted maximal effect); settings: U2OS GR-GFP nuclear translocation, laser cytometry, 2 h
[6] = target: Glucocorticoid receptor (Homo sapiens) (UniProt P04150); assay: GR-EFC Redistribution (AID 451; calls by dose curve; further: potency means the concentration at half of the fitted maximal effect); settings: CHO-K1 GR-EFC translocation, beta-gal luminescence, 2 h
Summary of the method: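 Translocation of GR-ED fusion to nuclear EA restores b-gal, read by luminescence after 1 h room-temperature detection. Engineered CHO-K1 biosensor cells, 1,000/well, exposed 2 h at 37 C to titrations up to 46 uM final.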

[7] = target: Mitogen-activated protein kinase 10 (Mus musculus) (UniProt Q61831); assay: JNK3 AlphaScreen Assay (AID 530; active means well fitted curve in either direction with a large enough effect, not every such curve was filed as active;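 further: kinase came from lysate of stimulated human HepG2 cells; signal reports phosphorylation of biotinylated GST-cJun 1-79 at Ser73 with 10 µM ATP; on the % scale 0 is the no-effect control and ±100 the full control effect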); settings: JNK3 lysate, c-Jun phosphorylation; series mostly up to 57.1 µM
Summary of the method: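 Room-temperature AlphaScreen kinase assay; pre-activated HepG2 lysate as JNK3 source, biotin-GST-cJun(1-79) substrate, 10 uM ATP, compound 15 min preincubation.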

[8] = target: 3',5'-cyclic-AMP phosphodiesterase 4B (Homo sapiens) (UniProt Q07343); assay: qHTS Assay for Inhibitors of PDE-IV (AID 607; active means well fitted activation curve with a large enough effect in the main read-out, with a control signal flat, not every such curve was filed as active; further: % of control where 0% means no effect); settings: HEK293 ACTOne CNG channel cells, membrane potential fluorescence; series mostly up to 22.9 µM
Summary of the method: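 HEK293 ACTOne cells with CNG channel (1000/well), endogenous PDE4; membrane potential dye, compounds up to 22.9 uM final. Fluorescence Ex 535/Em 590; RO 20-1724 (100 uM final) as reference.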

[9] = target: Dual specificity protein kinase CLK4 (Homo sapiens) (UniProt Q9HAZ1); assay: qHTS Assay for Inhibitors of CDC-like Kinase 4 (Kinase-Glo Assay) (AID 1770); settings: recombinant Clk4, Kinase-Glo ATP depletion luminescence; series mostly up to 66.7 µM; further: nearly all actives have a fitted effect of over 65% in size; further: potency means the concentration at half of the fitted maximal effect
Summary of the method: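 Inhibition was judged from remaining ATP, measured by Ultra-Glo luciferase bioluminescence after Clk4 (25 nM) had acted on RS peptide at 1 uM ATP for 4.5 hours, room temperature.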

[10] = target: Dual specificity protein kinase CLK4 (Homo sapiens) (UniProt Q9HAZ1); assay: qHTS Assay for Inhibitors of CDC-like Kinase 4 (ADP-FP Assay) (AID 1795); settings: Transcreener ADP fluorescence polarization; series mostly up to 50 µM;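 further: recombinant human CLK4 phosphorylating RS repeat peptide at 1 µM ATP; on the % scale 0 is the no-effect control and ±100 the full control effect; nearly all actives have a fitted effect of over 60% in size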
Summary of the method: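 Inhibition of ADP formation by 6.25 nM Clk4 is measured using 1 uM ATP and 100 uM RS repeat peptide over one hour. Produced ADP displaces a fluorescent tracer from antibody, lowering polarization.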

[11] = target: Ubiquitin carboxyl-terminal hydrolase 1 (Homo sapiens) (UniProt O94782); assay: Inhibitors of USP1/UAF1: Pilot qHTS (AID 504865); settings: purified USP1/UAF1, Ub-rhodamine cleavage fluorescence; series mostly up to 54.9 µM; further: nearly all actives have a fitted effect of over 35% in size; further: potency means the concentration at half of the fitted maximal effect
Summary of the method: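 Kinetic fluorescence assay: 1nM USP1/UAF1, 15 min compound preincubation, then 150nM Ub-Rho; 480/540 nm.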

[12] = Primary qHTS for small molecule stabilizers of the endoplasmic reticulum resident proteome: Secreted ER Calcium Modulated Protein (SERCaMP) assay (AID 1508630); settings: SH-SY5Y GLuc-SERCaMP (Gaussia luciferase released on ER calcium loss) secretion, thapsigargin, luminescence; series mostly up to 38.4 µM; further: on the % scale 0 is the no-effect control and ±100 the full control effect
Summary of the method: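 GLuc-SERCaMP-expressing SH-SY5Y cells, pretreated 16 h with compound, are challenged with thapsigargin to empty ER calcium stores; after 4 h, coelenterazine is added directly to the medium and luminescence is imaged.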

[13] = target: Cytochrome P450 1A2 (Homo sapiens) (UniProt P05177); assay: p450-cyp1a2 (AID 410; calls by dose curve; further: potency means the concentration at half of the fitted maximal effect); settings: recombinant CYP1A2, luciferin-ME demethylation, luminescence; series mostly up to 57 µM
Summary of the method: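 Human CYP1A2 (20nM) demethylated Luciferin-ME at its Km (100uM) in 100mM KPO4. After 10 min compound preincubation, NADPH regeneration ran the reaction 60 min at room temperature. Luciferin was read by luminescence, normalized to 57 uM furafylline.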

[14] = target: Cytochrome P450 3A4 (Homo sapiens) (UniProt P08684); assay: qHTS Assay for Inhibitors and Substrates of Cytochrome P450 3A4 (AID 884); settings: recombinant CYP3A4, Luciferin-PPXE luminescence; series mostly up to 57.1 µM; further: potency means the concentration at half of the fitted maximal effect; nearly all actives have a fitted effect of over 50% in size
Summary of the method: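 20 nM human CYP3A4 with 25 uM Luciferin-PPXE (at KM) in 200 mM KPO4, preincubated 10 min with compound; NADPH regeneration started a 60 min RT reaction. Luciferin detected by luminescence, normalized to 57 uM ketoconazole as full inhibition.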

[15] = target: Cytochrome P450 3A4 (Homo sapiens) (UniProt P08684); assay: qHTS Assay for Activators of Cytochrome P450 3A4 (AID 885); settings: recombinant CYP3A4, Luciferin-PPXE luminescence, 60 min; series mostly up to 57.1 µM; further: nearly all actives have a fitted effect of over 65% in size; further: potency means the concentration at half of the fitted maximal effect
Summary of the method: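 Human CYP3A4 (20 nM) with Luciferin-PPXE at 25 uM (its KM) in 200 mM KPO4; 10 min compound preincubation, then NADPH regeneration and 60 min reaction at RT. Luciferin read by luminescence; normalized to 57 uM ketoconazole full inhibition.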

[16] = target: Cytochrome P450 2C19 (Homo sapiens) (UniProt P33261); assay: qHTS Assay for Inhibitors and Substrates of Cytochrome P450 2C19 (AID 899); settings: recombinant CYP2C19, luciferin-H EGE luminescence; series mostly up to 57.1 µM; further: potency means the concentration at half of the fitted maximal effect; nearly all actives have a fitted effect of over 60% in size
Summary of the method: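 Reactions contain 5nM enzyme, 10uM Luciferin-H EGE (KM) and 50mM KPO4; compound preincubates 10 min at 37C, NADPH regeneration starts turnover for 60 min. Luminescence after detection reagent gives activity.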

[17] = qHTS Assay for Identification of Small Molecule Agonists for Hypoxia Response Element Signaling Pathway (AID 914; active means well fitted activation curve with a large enough effect in the signal ratio, with a control signal flat, not every such curve was filed as active; the % refers to the signal ratio; further: potency means the concentration at half of the fitted maximal effect); settings: ME-180 (cervical carcinoma) HRE-bla reporter, beta-lactamase ratio, CoCl2, 17 h; activation: stronger effect = higher value
Summary of the method: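 A beta-lactamase reporter under hypoxia response element control in ME-180 cells served as the system. Compound titrations plus EC50 CoCl2 ran 17 h at 37 degrees Celsius; AC50 values were fitted from %Activity.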

Chain of Dual specificity protein kinase CLK4 (Homo sapiens) (Q9HAZ1 whole entry, looked up): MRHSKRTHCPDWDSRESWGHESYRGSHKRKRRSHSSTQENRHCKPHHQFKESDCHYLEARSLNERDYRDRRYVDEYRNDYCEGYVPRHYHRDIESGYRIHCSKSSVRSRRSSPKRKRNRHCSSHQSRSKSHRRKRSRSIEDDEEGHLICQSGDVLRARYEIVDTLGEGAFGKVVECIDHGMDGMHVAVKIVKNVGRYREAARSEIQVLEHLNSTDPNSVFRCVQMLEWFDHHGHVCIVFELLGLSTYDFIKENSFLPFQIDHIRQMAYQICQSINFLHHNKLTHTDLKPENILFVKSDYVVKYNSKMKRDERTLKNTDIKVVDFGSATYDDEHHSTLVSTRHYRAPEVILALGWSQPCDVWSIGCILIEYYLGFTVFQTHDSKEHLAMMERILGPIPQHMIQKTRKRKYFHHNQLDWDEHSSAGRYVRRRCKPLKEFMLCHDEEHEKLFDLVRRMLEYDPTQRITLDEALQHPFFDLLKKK
Chain of 3',5'-cyclic-AMP phosphodiesterase 4B (Homo sapiens) (Q07343 whole entry, looked up): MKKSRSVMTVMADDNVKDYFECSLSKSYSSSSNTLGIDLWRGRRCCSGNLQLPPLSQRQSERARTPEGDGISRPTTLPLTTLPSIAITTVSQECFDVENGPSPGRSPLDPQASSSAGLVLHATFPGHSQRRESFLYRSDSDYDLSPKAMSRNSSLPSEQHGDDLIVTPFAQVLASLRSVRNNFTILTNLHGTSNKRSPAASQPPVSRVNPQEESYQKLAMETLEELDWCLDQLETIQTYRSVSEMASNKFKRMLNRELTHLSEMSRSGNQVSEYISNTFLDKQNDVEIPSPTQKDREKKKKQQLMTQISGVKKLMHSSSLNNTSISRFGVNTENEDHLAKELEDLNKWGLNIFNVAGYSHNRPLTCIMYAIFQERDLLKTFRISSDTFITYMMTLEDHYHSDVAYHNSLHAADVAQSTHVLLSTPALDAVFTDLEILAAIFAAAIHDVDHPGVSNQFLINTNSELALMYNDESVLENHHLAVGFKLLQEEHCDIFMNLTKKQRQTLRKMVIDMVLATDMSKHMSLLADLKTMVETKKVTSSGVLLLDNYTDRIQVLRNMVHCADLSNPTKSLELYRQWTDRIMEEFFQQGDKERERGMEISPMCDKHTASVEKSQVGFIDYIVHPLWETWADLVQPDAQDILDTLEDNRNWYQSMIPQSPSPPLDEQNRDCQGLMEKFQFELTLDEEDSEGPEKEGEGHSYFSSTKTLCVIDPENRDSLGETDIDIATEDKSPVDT
Chain of Ubiquitin carboxyl-terminal hydrolase 1 (Homo sapiens) (O94782 whole entry, looked up): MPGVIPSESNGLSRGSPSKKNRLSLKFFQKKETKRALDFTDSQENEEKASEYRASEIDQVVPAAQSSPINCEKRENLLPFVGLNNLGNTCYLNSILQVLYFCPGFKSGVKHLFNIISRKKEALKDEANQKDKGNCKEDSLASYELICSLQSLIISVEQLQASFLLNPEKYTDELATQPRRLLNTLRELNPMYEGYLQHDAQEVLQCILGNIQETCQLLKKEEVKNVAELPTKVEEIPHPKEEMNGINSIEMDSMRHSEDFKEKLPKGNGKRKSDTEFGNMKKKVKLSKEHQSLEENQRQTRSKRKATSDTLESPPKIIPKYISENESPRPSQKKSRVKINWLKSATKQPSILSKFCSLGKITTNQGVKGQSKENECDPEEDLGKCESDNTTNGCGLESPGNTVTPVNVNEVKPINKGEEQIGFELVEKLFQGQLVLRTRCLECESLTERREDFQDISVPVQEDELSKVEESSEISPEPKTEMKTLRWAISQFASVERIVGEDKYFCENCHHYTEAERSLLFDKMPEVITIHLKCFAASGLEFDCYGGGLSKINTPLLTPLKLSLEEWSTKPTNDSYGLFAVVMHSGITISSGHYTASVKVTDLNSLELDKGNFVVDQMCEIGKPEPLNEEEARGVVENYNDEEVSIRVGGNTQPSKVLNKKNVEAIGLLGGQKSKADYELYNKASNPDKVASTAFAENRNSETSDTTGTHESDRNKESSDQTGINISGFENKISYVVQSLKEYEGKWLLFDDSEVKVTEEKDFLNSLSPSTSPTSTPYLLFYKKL
Chain of Glucocorticoid receptor (Homo sapiens) (P04150 whole entry, looked up, the tested form may be a part): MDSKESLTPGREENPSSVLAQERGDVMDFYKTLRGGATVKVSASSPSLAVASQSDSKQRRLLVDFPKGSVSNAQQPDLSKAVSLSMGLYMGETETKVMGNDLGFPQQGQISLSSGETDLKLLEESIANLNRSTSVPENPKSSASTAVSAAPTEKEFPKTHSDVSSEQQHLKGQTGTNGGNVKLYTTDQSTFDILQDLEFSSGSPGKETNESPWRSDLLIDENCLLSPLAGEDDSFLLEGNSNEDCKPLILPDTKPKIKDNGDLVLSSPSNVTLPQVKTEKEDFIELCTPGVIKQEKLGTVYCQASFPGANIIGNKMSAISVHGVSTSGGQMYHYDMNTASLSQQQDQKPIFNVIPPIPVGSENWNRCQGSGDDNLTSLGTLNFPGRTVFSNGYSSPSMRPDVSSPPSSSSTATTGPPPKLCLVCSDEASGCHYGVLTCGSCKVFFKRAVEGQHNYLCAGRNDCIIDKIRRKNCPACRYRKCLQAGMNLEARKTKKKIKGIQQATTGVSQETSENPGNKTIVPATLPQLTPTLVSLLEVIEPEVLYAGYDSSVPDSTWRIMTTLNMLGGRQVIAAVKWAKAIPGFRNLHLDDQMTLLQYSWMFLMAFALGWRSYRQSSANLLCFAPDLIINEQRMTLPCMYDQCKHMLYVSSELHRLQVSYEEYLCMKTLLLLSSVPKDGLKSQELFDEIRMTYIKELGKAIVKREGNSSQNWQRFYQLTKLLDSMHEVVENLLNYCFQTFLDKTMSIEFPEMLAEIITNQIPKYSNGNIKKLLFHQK
Chain of Lysosomal acid glucosylceramidase (Homo sapiens) (P04062 whole entry, looked up): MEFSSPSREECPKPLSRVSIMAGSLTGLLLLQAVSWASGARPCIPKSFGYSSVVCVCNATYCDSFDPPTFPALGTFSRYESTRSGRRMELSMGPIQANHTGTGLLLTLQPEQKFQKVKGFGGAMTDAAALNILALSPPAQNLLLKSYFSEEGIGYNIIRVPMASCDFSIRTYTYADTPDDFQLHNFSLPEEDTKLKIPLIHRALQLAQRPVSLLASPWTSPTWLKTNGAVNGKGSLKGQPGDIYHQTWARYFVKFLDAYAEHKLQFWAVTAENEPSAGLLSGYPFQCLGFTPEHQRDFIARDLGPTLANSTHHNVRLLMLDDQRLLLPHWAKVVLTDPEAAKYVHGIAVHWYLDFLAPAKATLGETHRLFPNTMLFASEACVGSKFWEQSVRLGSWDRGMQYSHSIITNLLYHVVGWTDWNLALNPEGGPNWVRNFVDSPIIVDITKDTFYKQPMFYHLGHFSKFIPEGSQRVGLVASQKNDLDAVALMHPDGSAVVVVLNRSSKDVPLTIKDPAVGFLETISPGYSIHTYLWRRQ
Chain of Cytochrome P450 1A2 (Homo sapiens) (P05177 whole entry, looked up): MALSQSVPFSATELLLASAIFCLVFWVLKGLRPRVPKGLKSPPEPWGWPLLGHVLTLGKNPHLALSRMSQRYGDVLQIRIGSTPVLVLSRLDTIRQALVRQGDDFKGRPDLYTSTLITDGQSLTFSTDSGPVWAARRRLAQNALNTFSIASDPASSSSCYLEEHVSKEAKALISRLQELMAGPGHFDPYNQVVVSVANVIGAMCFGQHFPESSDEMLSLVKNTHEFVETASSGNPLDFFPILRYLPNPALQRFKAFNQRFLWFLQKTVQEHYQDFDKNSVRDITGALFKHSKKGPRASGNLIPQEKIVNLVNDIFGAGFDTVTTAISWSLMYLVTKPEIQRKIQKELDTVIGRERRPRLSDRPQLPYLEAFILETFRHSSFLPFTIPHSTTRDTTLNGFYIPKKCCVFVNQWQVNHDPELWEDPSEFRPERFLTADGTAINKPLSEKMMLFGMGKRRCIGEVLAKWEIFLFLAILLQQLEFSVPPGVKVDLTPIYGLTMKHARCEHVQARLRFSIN
Chain of Cytochrome P450 3A4 (Homo sapiens) (P08684 whole entry, looked up): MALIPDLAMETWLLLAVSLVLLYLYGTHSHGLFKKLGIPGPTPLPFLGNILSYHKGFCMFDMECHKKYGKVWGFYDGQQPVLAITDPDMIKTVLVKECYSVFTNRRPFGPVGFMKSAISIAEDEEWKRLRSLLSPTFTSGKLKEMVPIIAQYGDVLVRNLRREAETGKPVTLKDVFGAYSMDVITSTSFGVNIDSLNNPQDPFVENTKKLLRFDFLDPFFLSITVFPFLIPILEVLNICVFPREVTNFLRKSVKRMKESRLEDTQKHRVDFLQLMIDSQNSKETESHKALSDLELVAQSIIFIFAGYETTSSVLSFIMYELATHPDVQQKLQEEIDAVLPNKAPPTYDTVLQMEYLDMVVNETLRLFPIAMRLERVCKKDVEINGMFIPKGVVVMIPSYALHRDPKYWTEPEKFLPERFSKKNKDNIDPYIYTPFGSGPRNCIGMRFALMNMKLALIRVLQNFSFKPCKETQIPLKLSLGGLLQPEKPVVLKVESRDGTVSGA
Chain of Cytochrome P450 2C19 (Homo sapiens) (P33261 whole entry, looked up): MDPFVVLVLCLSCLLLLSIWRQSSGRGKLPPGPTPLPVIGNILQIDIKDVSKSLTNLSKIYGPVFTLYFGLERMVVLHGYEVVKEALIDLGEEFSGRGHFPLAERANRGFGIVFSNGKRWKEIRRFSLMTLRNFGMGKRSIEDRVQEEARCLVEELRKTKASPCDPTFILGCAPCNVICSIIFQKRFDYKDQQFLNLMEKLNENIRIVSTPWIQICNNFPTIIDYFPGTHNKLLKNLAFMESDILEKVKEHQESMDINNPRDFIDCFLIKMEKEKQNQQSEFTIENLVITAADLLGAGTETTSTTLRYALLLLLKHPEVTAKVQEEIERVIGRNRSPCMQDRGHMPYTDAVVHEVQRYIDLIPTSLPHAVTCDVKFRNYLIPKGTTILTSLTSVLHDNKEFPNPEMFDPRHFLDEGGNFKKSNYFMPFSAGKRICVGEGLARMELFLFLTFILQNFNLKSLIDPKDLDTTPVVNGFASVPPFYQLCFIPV

COc1ncc2nc(-c3ccc(Cl)cc3)c(=O)n(CCC#N)c2n1
inactive: Potency [1] > 11.4 µM | activity change, negative = inhibition [2] -9.68% | activity change, negative = inhibition [3] 3.96% | activity, negative = inhibition [4] -4.68% | Potency [5] > 9.22 µM | Potency [6] > 46 µM | Potency [7] | Potency [8] | Potency [9] | Potency [10] | Potency [11] | outcome [12]

N#Cc1cccc(-c2nc(NCc3cccnc3)c3ccccc3n2)c1
active: Potency [13] 0.251 µM | Potency [14] 5.01 µM
inactive: Potency [1] > 11.4 µM | activity change, negative = inhibition [2] -20.1% | activity change, negative = inhibition [3] 28.2% | activity, negative = inhibition [4] -21.4% | Potency [5] > 46 µM | Potency [6] > 46 µM | Potency [7] | Potency [15] | Potency [9] | Potency [11] | outcome [12]

COc1cccc(-c2nccc(NCc3ccc(OC)cc3OC)n2)c1
active: Potency [13] 1 µM | Potency [14] 3.16 µM | Potency [16] 2.51 µM | Potency [9] 31.6 µM
inactive: activity change, negative = inhibition [2] -28.1% | activity change, negative = inhibition [3] -2.27% | activity, negative = inhibition [4] -11.4% | Potency [5] > 46 µM | Potency [6] > 46 µM | Potency [7] | Potency [15] | Potency [10] | Potency [11] | outcome [12]

CN1CCN(c2ncc3nc(-c4ccc(Cl)cc4)c(=O)n(C)c3n2)CC1
inactive: Potency [1] > 11.4 µM | Potency [5] > 9.22 µM | Potency [6] > 46 µM | Potency [7] | Potency [8] | Potency [9] | Potency [10] | Potency [11] | outcome [12]
active: Potency [15] 12.6 µM | Potency [17] 3.16 µM

CCNc1ncc2nc(CCc3ccccc3)c(=O)n(Cc3ccc(F)cc3)c2n1
inactive: Potency [1] > 11.4 µM | activity change, negative = inhibition [3] 20.5% | activity, negative = inhibition [4] 26.2% | Potency [5] > 9.22 µM | Potency [6] > 46 µM | Potency [7] | Potency [15] | Potency [9] | Potency [10] | Potency [11] | outcome [12]
active: Potency [14] 2.51 µM

COc1cccc(Cn2c(=O)c(-c3cn(C)c4ccccc34)nc3cnc(N4CCOCC4)nc32)c1
inactive: Potency [1] > 11.4 µM | activity change, negative = inhibition [2] 5% | activity change, negative = inhibition [3] 7.78% | activity, negative = inhibition [4] 10.6% | Potency [5] > 9.22 µM | Potency [6] > 46 µM | Potency [7] | Potency [8] | Potency [9] | Potency [10] | Potency [11] | outcome [12]

Cc1noc(C)c1-c1nc(NCc2cccs2)c2ccccc2n1
inactive: Potency [1] > 2.29 µM | activity change, negative = inhibition [2] 3.98% | activity, negative = inhibition [4] -8.06% | Potency [5] > 46 µM | Potency [6] > 46 µM | Potency [7] | Potency [15] | Potency [9] | Potency [10] | outcome [12]
active: Potency [13] 0.2 µM | Potency [14] 6.31 µM | Potency [11] 10 µM
